Most compounds without a hit are left out; they make up all but 19% or so of the library.
ELG1 repair inh: qHTS screen for small molecules that inhibit ELG1-dependent DNA repair in human embryonic kidney (HEK293T) cells expressing luciferase-tagged ELG1 | HEK293T ELG1-luciferase reporter, luminescence, 16 h; DNA damage induced by 5-fluorouridine | Potency, µM (highest dose often 46.1 µM), inactives show at the highest dose activity change, negative = inhibition, hits mostly inhibitors | 2.3% of 330,000 active; note: potency is the fitted concentration of half-maximal effect; nearly all actives have a fitted effect of over 55% in size
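Cells (2,000 per well) received 5-fluorouridine plus test compound or DMSO and were incubated 16 hr at 37 °C, 5% CO2. Luciferase activity was read by luminescence 30 min after ONE-Glo addition; signal suppression marked inhibition of damage-induced ELG1 function.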
DT40 TDP1 CPT: qHTS for Inhibitors of human tyrosyl-DNA phosphodiesterase 1 (TDP1): qHTS in cells in presence of CPT | Potency, µM (titrated, usually from 46.2 µM), for the others: at the highest dose activity change, negative = growth inhibition, hits mostly inhibitors | chicken DT40 Tdp1-/-;hTDP1 cells + 20 nM CPT, ATP luminescence, 48 h | AID 686979, 2013 | 12% of 420,000 active; note: potency is the fitted concentration of half-maximal effect; nearly all actives have a fitted effect of over 55% in size
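Chicken DT40 Tdp1-/- cells stably complemented with human TDP1 were seeded at 400 cells/well in medium containing 20 nM camptothecin, exposed to pin-transferred compounds, and grown at 37 °C for at least 48 hr. Viability was read as ATP luminescence.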
HT1080 IDH1KD tx: qHTS for induction of synthetic lethality in tumor cells producing 2HG: qHTS for the HT-1080-IDH1KD cell line | HT-1080 IDH1 knockdown viability, ATP luminescence, 48 h | Potency, µM (titrated, usually from 46.1 µM), inactives show top-dose activity, negative = toxicity, usual class: cytotoxic | 2% of 360,000 active;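 note: potency is the fitted concentration of half-maximal effect; 0% = DMSO wells and -100% = cell-free medium wells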
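% activity derives from luminescence (CellTiter-Glo), normalised to DMSO and no-cell wells. HT-1080-IDH1KD cells, 750/well, had 48 h compound exposure at 37 °C.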
HT1080-NT tox: qHTS for induction of synthetic lethality in tumor cells producing 2HG: qHTS for the HT-1080-NT fibrosarcoma cell line. Potency, µM (highest dose often 46.1 µM), for inactives: top-dose activity, negative = less viability, most hits filed as cytotoxic. 1.6% of 360,000 active. HT-1080-NT fibrosarcoma viability, CellTiter-Glo ATP luminescence, 48 h;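 note: NT is the 2HG producing partner of a matched IDH1 knockdown line; potency is the fitted concentration of half-maximal effect; 0% = DMSO-treated cells and -100% = media-only wells without cells; nearly all actives have a fitted effect of over 55% in size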
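Compounds were tested in concentration-response format on HT-1080-NT cells for 48 hours at 37 degrees C. Cell viability came from CellTiter-Glo luminescence; curves were classified by r2, response magnitude and activity.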
DT40 TDP1 no CPT: qHTS for Inhibitors of human tyrosyl-DNA phosphodiesterase 1 (TDP1): qHTS in cells in absence of CPT | DT40 Tdp1-/- hTDP1 cells, no CPT, ATP luminescence, 48 h | AID 686978, 2013 | 15% of 420,000 active | Potency, µM (series often up to 46.2 µM), for the others: at the top dose activity change, negative = growth inhibition, actives largely listed as inhibitors; note: potency is the fitted concentration of half-maximal effect; nearly all actives have a fitted effect of over 55% in size
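Stably hTDP1-transfected Tdp1-null chicken DT40 cells were treated with library compounds minus camptothecin and grown for at least 48 hr at 37 °C, after which cellular ATP was quantified by luminescence.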
IL1B secr inh: qHTS for Inhibitors of Inflammasome Signaling: IL-1-beta AlphaLISA Primary Screen. 4.7% of 360,000 active. THP-1 LPS/ATP IL-1B secretion, AlphaLISA, 16 h; stronger effect = lower value. AID 743279, 2014. activity change, % at 57.5 µM; in the data active = activity change below about -50%; inconclusive = mostly about -30% to -49%
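THP-1 cells pretreated 1 hr with compounds (up to 57.5 uM final), then stimulated with LPS (250 ng/mL final) plus ATP (1.25 mM final); secreted IL-1B measured by AlphaLISA after 16 hr, decreased signal indicating inhibition.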
Starred values were filed as active, the others as inactive; i = inactive; ? = inconclusive; · = not tested or not shown. Unless noted, calls come from the whole dose curve; as a rule, active = well fitted curve in the direction sought with a large enough effect; inconclusive = small, poorly fitted or top-dose-only effect, or another doubt; inactive = no such curve, though single readings can be large; an effect the other way counts as inactive or inconclusive. Unless noted, % is set by controls: 0 for no effect and ±100 for the full control effect.

SMILES	ELG1 repair inh	DT40 TDP1 CPT	HT1080 IDH1KD tx	HT1080-NT tox	DT40 TDP1 no CPT	IL1B secr inh
CC1CC(C)CN(C(=O)c2ccc3c(c2NCCO)C(=O)c2ccccc2C3=O)C1 (stereo not given)	?	29.1µM*	?	?	23.1µM*	-22.6
CCOC(=O)CN1C(=O)C(=O)c2cccc(C)c21	12.4%	?	2.4%	-0.3%	?	-3.3
Cc1cc(Br)ccc1N=C1C(=O)Nc2ccccc21	24.0%	7.1%	7.6%	-2.1%	-5.9%	28.7
CN1CCC2(CC1)CCN(C(=O)c1cc(C(F)(F)F)cc(C(F)(F)F)c1)CC2	·	0.9%	·	·	1.2%	·
O=C(/C=C/c1ccccc1Cl)c1ccccc(=O)c1O	?	2.91µM*	11.6µM*	11.6µM*	4.11µM*	-96.7*
Cc1cccc2c1N(Cc1ccccc1OCCC(C)C)C(=O)C2=O	·	14.6µM*	·	·	11.6µM*	·
O=C(Nc1cnn(Cc2ccc(Cl)cc2Cl)c1)c1noc2c1CCc1ccccc1-2	·	16.4µM*	·	·	?	·
CCOC(=O)NC1CCc2cc(OC)c(OC)c(OC)c2-c2ccc(SC)c(=O)cc21 (stereo not given)	·	0.0103µM*	0.103µM*	0.0092µM*	0.0164µM*	44.7
Cc1ccc2nc(N3CCN(C(=O)c4cccs4)CC3)c(C#N)cc2c1	-28.8%	20.6µM*	-4.0%	-3.3%	14.6µM*	-58.8*
COc1ccc(NC(=O)C2(c3ccc(NC(=O)c4ccc(OC(C)=O)cc4)cc3)CCCC2)cc1	2.5%	-22.3%	-3.5%	13.7%	-24.1%	-11.1
COc1ccc2c(c1)CCc1c(C(=O)Nc3c(C)nn(Cc4ccccc4)c3C)noc1-2	13µM*	9.2µM*	-3.1%	4.9%	9.2µM*	?
Nc1nonc1-c1nc2ccccc2n1CC(=O)N1CCN(c2ccc(F)cc2)CC1	-24.7%	?	-3.5%	-3.5%	12.6µM*	0.0
CCCS(=O)(=O)NC(=O)C1(C)CCN(C(=O)c2ccc(OC)c(F)c2)C1 (stereo not given)	·	4.0%	4.1%	?	-3.1%	25.4
COc1ccc(C(=O)NC(Cn2ccnc2)C(C)(C)C)cc1OC1CCN(C(C)C)CC1 (stereo not given)	25.8%	-7.7%	-9.1%	1.3%	-19.0%	11.0
COc1cccc(NC(=O)c2ccccc2)c1	?	0.5%	0.8%	0.3%	10.3%	-1.5
Cc1cccn2c(=O)c3cc(C(=O)NCc4ccccc4Cl)sc3nc12	·	4.2%	·	·	-4.4%	·
O=C(NC(=S)Nc1ccccc1Br)C1CCCCC1	?	18.4µM*	7.5%	-0.3%	16.4µM*	20.5
CCOC(=O)C1CCN(C2=NC(=O)/C(=C/c3ccc(O)cc3)S2)CC1	6.7%	?	8.2%	20.7%	7.31µM*	27.7
CC1(OC(=O)C2CCCC2)C(=O)C=C2C=C(c3ccsc3)N(Cc3ccccc3)C=C2C1=O (stereo not given)	0.8%	?	-6.6%	-2.5%	18.4µM*	25.2
CCCN1C(=O)/C(=C/c2c(NCCCOCC)nc3c(C)cccn3c2=O)SC1=S	-3.0%	?	5.5%	6.7%	?	19.6
CCc1cccc(CC)c1NC(=O)C1SC(=Nc2ccccc2C)C(c2nc3ccccc3s2)=C1N (stereo not given)	0.0%	?	-12.7%	-22.0%	23.1µM*	6.0
Cc1cccc(NC(=O)CCc2ccccc2)c1	?	-12.5%	2.1%	19.1%	-3.0%	-14.1
CC(=O)N1c2ccc(S(=O)(=O)N3CCC(C(=O)Nc4cccc(C)c4)CC3)cc2CC1C (stereo not given)	29.1µM*	16.4µM*	-7.9%	-0.9%	?	21.3
CN1CCC2(CC1)Nc1nc(SCc3ccc(Cl)cc3)nn1C1=C2CN(C)CC1	5.7%	?	20.6µM*	25.9µM*	23.1µM*	-62.1*
CC1(C(=O)OCC(=O)Nc2ccc(C(N)=O)cc2)CC1(Cl)Cl (stereo not given)	?	4.8%	-0.4%	1.1%	10.8%	0.0
SMILES	ELG1 repair inh	DT40 TDP1 CPT	HT1080 IDH1KD tx	HT1080-NT tox	DT40 TDP1 no CPT	IL1B secr inh
CC(C)(C)c1ccc(C(=O)NCCC(=O)NCc2cccs2)cc1	?	?	?	?	0.3%	26.5
O=C(CN1CC(=O)Oc2ccccc21)OCC(=O)c1ccc(Br)cc1	·	20.6µM*	-0.5%	-2.0%	?	67.9
Cc1nn(-c2ccc([N+](=O)[O-])cc2)c2c1C(c1ccc(OC(F)F)cc1)N1C(=N2)C(=O)Nc2ccccc21 (stereo not given)	?	5.17µM*	-0.9%	2.7%	4.61µM*	?
Cc1cc(C)cc(NC(=O)C2C3C=CC4(O3)C2C(=O)N(CCCN(C)C)C4C(=O)NC2CCCC(C)C2C)c1 (stereo not given)	-7.8%	2.2%	-22.9%	?	-2.0%	-26.7
COc1ccc(C(CNC(=O)CNC(=O)c2ccccc2)N2CCCC2)cc1 (stereo not given)	19.8%	1.0%	3.5%	4.2%	11.7%	-5.0
O=S(c1cc(Cl)cc(Cl)c1O)c1cc(Cl)cc(Cl)c1O	·	-6.3%	?	?	?	-67.5*
Cc1ccn2c(Cc3ccccc3)c(-c3ccc(Br)cc3)nc2c1	·	20.6µM*	-13.8%	-3.6%	?	45.6
Cc1cc(C)c(S(=O)(=O)N2CCN(C(=O)c3ccc(-n4cncn4)c([N+](=O)[O-])c3)CC2)c(C)c1	-7.5%	?	0.3%	-3.2%	13µM*	-4.2
Oc1ccc(/C=N\Nc2cc(N3CCOCC3)nc(N3CCOCC3)n2)c(O)c1	10.3µM*	20.6µM*	-13.5%	-18.1%	16.4µM*	?
COc1ccc(-n2c(=O)c(-c3ccc(F)cc3)nc3cncnc32)cc1	·	-8.0%	·	·	-9.0%	·
CCOc1ccccc1NC(=O)CSc1ncc(S(=O)(=O)c2ccc(C)c(C)c2)c(N)n1	·	?	·	·	23.1µM*	·
Cc1cc(C)nc(N/N=C/c2ccccc2OCc2ccccc2)n1	?	?	0.5%	-1.7%	?	-9.7
O=C1c2cccnc2C(=O)N1Cc1ccc(S(=O)(=O)N2CCOc3ccc(Cl)cc32)cc1	23.6%	-10.0%	1.0%	-1.1%	21.7%	28.7
